Source: PubChem BioAssay (EPA / NIEHS)
The source made the active and inactive calls. Rule for the calls: active = hit-call score of the fitted dose curve at least 0.9, where 1 is the maximum; inactive = score below 0.9.

read-out: Cyclin D1 (CCND1), CCND1 (gene 595); assay: LTEA_HepaRG_CCND1: Life Technologies and Expression Analysis (LTEA) Assay for Cyclin D1 (CCND1) using HepaRG (AID 2283451); settings: mRNA level, 48 h; actives raise or lower the signal;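 for AC50: TaqMan qRT-PCR transcript level normalised to ACTB GAPDH and POLR2A housekeeping genes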
Description: LTEA_HepaRG is a cell based, multiplexed-readout assay that uses HepaRG, a human liver cell line, with measurements taken at 48 hours after chemical dosing on a 96-well plate.LTEA_HepaRG_CCND1 is one of 102 assay component(s) measured in the LTEA HepaRG cell culture assay. It is a marker of Cell proliferation, survival, death.Data from the assay component LTEA_HepaRG_CCND1 was analyzed into 1 endpoint. This assay endpoint, LTEA_HepaRG_CCND1, was analyzed with bidirectional fitting relative to DMSO as the negative control and baseline of activity. Using a type of inducible reporter, measures of mRNA induction for gain or loss-of-signal activity can be used to understand regulation of transcription factor activity. To generalize the intended target to other relatable targets, this assay endpoint is annotated to the cell cycle intended target family, where the subfamily is Cell proliferation, survival, death.
A total of 1060 chemcials from the ToxCast library were tested in eight-point concentration-response experiments. Cell culture and cytotoxicity assays were conducted at Thermo Fisher Scientific's Custom Services facility (Madison, WI). A single lot of human HepaRG cells (Thermo Fisher Scientific, Frederick, MD) was used for the cell culture experiments. 96-well format collagen type I coated plates of human HepaRG cells were prepared using established methods. Briefly, cryopreserved HepaRG cells were thawed, plated at a density of approximately 100,000 cells/well in HepaRG Thaw, Plate, and General Purpose media (HPRG770, Thermo Fisher Scientific), and incubated for 48 hours. 0.5% DMSO was selected as vehicle control to balance the requisite need of DMSO in HepaRG cultures to maintain differentiation (for example, baseline metabolism, proportions of hepatocytes vs. cholangiocytes), while enabling further hepatic receptor pathway activation (for example, PXR and CAR) in response to chemical exposure. 48 hours after plating, the culture medium was replaced with HepaRG Serum-Free Incudtion Media. Cells were exposed to each test chemical in duplicate and maintained in CO2 incubators for another 48 hours. Chemical plates were thawed to room temperature and 200x concentrations of treatment groups were prepared. 8-point conentration-reponse curves were made with the highest exposure at 100 uM, followed by half-log dilutions, all in 0.5% DMSO. Each test plate contained variouse controls, induction positive controls (1mM phenobarbital), cytotoxicity positive controls ([…] aflatoxin B1), vehicle controls (0.5% DMSO), and total lysis controls (0.5% DMSO). Cell morphology images were taken using an Essen IncuCyte FLR automated microscope, with six 96-well plates imaged in about 24 minutes. Images were captured and exported and JPEG files. Spent culture media was transfered to black-well plates for the LDH assay, and remaining media was sorted at -80 C for later use. Cells were treated with RLT buffer and frozen until shipped for gene expression analysis. Total RNA was isolated from the cell suspension in 75 uL of Buffer RLT (Qiagen, Germantown, MD 20874) by Quintiles/Expression Analysis (Durham, NC) using a custom isolation procedure. Total RNA from each plate well was transferred to a preamplification plate. Fluidigm's 96.96 Dynamic ArrayTM (Fluidigm, Amsterdam, the Netherlands) technology was used for gene expression analyses by quantitative reverse transcription polymerase chain reaction (qRT-PCR, performed by Quintiles/Expression Analysis, Durham, NC)89. Standard TaqManTM Assays (Applied Biosystems/ThermoFisher Scientific, Foster City, CA) were used to assess the expression of 93 genes selected based on their selectivity and sensitivity to important hepatic receptors known to be modulated by environmental chemicals; importance in human hepatocyte functionality; and hepatotoxicity. […]

outcome, inactive:
O=P(OC(CCl)CCl)(OC(CCl)CCl)OC(CCl)CCl
CC(C)CCCCCCOC(=O)c1ccc(C(=O)OCCCCCCC(C)C)c(C(=O)OCCCCCCC(C)C)c1
CC1=CC(=O)CC(C)(C)C1
COC(=O)c1ccccc1O
CCOC(=O)CC(CC(=O)OCC)(OC(C)=O)C(=O)OCC
O=C(O)CC(O)C(=O)O (stereo not given)
CC(=O)OCCC(C)C
O=C1CCC(N2C(=O)c3ccccc3C2=O)C(=O)N1 (stereo not given)
CCN(C(=O)c1cc(C)cc(OC[C@H](C)Nc2ccncc2)c1)C(C)C
CC[C@H]1CC[C@H](NCc2cc3c(cc2OC)[C@H]2C[C@H]2C(=O)N3C)[C@H](c2ccccc2)N1
Oc1ccc2c(c1)-c1ccccc1C2
CC(C)CCO
Cc1c(-c2cccnc2)c2ccccc2n1CCCCC(=O)O
CCCCCCCCCCCCCCCO
CCC(C)(C)C(=O)O[C@H]1C[C@@H](C)C=C2C=C[C@H](C)[C@H](CC[C@@H]3C[C@@H](O)CC(=O)O3)[C@H]21
Nc1cccc(N)c1
CC(C)(O)c1coc(S(=O)(=O)NC(=O)Nc2c3c(cc4c2CCC4)CCC3)c1
CC(C)=CCCC(C)CCO (stereo not given)
O=C(CCCCCCCCc1cccnc1)N1CCC(C=C(c2ccccc2)c2ccccc2)CC1
Cc1ccc(O)cc1
CCCCCCCCO
O=c1n(CC2CO2)c(=O)n(CC2CO2)c(=O)n1CC1CO1 (stereo not given)
CN(C)c1ccc(Cc2ccc(N(C)C)cc2)cc1
Clc1nc(Cl)c(Cl)c(Cl)c1Cl
CCOCCO
Cc1ccc(C)c(O)c1
O=C1OC(=O)C2C3C=CC(C3)C12 (stereo not given)
CC[C@H]1OC(=O)[C@H](C)[C@@H](O[C@H]2C[C@@](C)(OC)[C@@H](O)[C@H](C)O2)[C@H](C)[C@@H](O[C@@H]2O[C@H](C)C[C@H](N(C)C)[C@H]2O)[C@](C)(O)C[C@@H](C)C(=O)[C@H](C)[C@@H](O)[C@]1(C)O
COc1ccc(/C=C/S(=O)(=O)NC(=O)c2ccc(C)cc2Cl)cc1
Cn1cnc([N+](=O)[O-])c1Sc1ncnc2nc[nH]c12
CCn1nc(Cc2ccccc2)cc1C1CCN(C[C@H]2C[C@H](N(C)[C@@H](C(=O)O)C(C)C)C[C@@H]2c2cccc(F)c2)CC1
CCCCCCCCCCCCc1ccccc1
O=C(O)CCN(C1(C(=O)NO)CCCC1)S(=O)(=O)c1ccc(Oc2ccc(F)cc2)cc1

AC50, active:
COc1cccc(-c2ccc(/C=C\CN3CCCCCC3)cc2Cl)c1 72.2 µM
Cn1c(=O)cc(Oc2ccc(F)cc2F)c2cnc(NCC(C)(C)O)nc21 17 µM
CCOc1cccc(-n2cc(C(=O)N3CCN(c4cc(C(=O)O)c5ccccc5c4)CC3)nc2-c2ccc(C)cc2)c1 82.4 µM
CCCN(C1CCN(C(=O)C2CCNCC2)CC1)[C@@H]1CCc2ccc(OC)cc2C1 50 µM
Cc1[nH]cnc1C[C@H]1CCc2c(C)c3ccccc3n2C1=O 79.7 µM
CC(O)CN(CCN(CC(C)O)CC(C)O)CC(C)O (stereo not given) 12.5 µM
COc1ccc2sc(C(=O)Nc3nnn[nH]3)c(OC(C)C)c2c1 13.1 µM
